# The whole screen tested about 2,400 compounds, of which about 750 (31%) were called active. Some of the results follow. Values without a mark were called inactive.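 Rule for the calls: active = median signal gain over dofetilide-blocked control wells reaching their mean plus 3 SD, so readout 1 at least 0; inactive = the rest.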
# Biological target: Voltage-gated inwardly rectifying potassium channel KCNH2 (Homo sapiens) (UniProt Q12809)
# Experiment: hERG protection against dofetilide inhibition, confirmation, cell-based, thallium flux, duplicate retest, dofetilide IC70 (AID 1835)
# Details: hERG cell line, FluxOR thallium flux, dofetilide-blocked; at 10 µM; stronger effect = higher value
# Voltage-gated inwardly rectifying potassium channel KCNH2 (Homo sapiens), sequence (Q12809 whole entry, looked up): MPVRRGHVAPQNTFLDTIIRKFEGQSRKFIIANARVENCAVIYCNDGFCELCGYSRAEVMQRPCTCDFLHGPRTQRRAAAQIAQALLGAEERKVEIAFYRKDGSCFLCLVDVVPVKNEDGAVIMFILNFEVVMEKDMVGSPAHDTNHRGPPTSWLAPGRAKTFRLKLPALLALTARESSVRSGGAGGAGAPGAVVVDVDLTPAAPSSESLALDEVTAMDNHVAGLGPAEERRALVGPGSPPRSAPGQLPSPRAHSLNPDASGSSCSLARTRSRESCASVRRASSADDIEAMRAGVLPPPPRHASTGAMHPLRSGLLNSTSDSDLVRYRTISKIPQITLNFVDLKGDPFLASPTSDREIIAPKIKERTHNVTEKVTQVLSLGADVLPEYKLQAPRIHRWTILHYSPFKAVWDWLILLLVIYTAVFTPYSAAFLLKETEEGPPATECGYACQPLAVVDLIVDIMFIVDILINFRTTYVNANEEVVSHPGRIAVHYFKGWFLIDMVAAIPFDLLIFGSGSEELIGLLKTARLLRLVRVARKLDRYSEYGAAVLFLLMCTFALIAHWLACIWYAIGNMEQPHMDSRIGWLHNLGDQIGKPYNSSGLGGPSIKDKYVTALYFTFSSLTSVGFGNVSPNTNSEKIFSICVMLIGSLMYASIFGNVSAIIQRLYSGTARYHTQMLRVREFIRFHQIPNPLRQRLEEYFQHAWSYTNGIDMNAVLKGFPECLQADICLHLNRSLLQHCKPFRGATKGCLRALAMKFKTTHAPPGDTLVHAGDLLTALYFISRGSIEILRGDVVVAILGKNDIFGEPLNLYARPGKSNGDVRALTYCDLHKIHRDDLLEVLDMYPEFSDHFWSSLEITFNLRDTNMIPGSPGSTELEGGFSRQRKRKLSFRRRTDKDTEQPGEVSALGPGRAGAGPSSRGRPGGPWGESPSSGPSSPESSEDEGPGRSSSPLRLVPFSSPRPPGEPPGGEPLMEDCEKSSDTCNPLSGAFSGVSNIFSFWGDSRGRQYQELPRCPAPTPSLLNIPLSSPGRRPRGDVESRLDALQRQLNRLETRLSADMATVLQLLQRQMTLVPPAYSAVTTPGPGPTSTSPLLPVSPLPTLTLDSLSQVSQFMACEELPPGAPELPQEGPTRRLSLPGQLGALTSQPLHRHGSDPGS
row,Compound,"activity increase over dofetilide control, less the hit threshold"
1,CCn1cc(CCC(=O)NCc2cccc(OC)c2OC)c2ccccc21,-12%
2,Fc1ccc(-n2cc(-c3ccccc3)c3c(=S)nc[nH]c32)cc1,-1%
3,O=C(CN1C(=O)CSCC1=O)Nc1ccc2c(c1)OCO2,-6%
4,CCOC(=O)C(=CNc1cccc(C)n1)C(=O)OCC,5% (active)
5,CC(C)(C)c1cc(C(=O)NNC(=O)c2ccc(Cl)cc2)no1,29% (active)
6,COc1cccc2cc(-c3nc4ccccc4[nH]3)c(=O)oc12,-24%
7,Cc1ccc2[nH]c3c(c2c1)CNCC3,-15%
8,Cc1ccc(C(=O)N2CCN(c3ccccc3)CC2)cc1S(=O)(=O)N1CCCC1,19% (active)
9,Cc1ccc(Nc2nc(-c3cccs3)cs2)nc1,1% (active)
10,Brc1ccc(-c2noc(CCc3ccccc3)n2)cc1,-20%
11,O=C(CCN1C(=O)/C(=C\C=C\c2ccccc2)SC1=S)Nc1ccc(C(=O)O)cc1,26% (active)
12,O=C(NCc1cccc(Cl)c1)c1ccncc1,-10%
13,Oc1c(N=NC(=S)Nc2ccccc2F)c2ccccc2n1Cc1ccccc1,36% (active)
14,CC(C)NC(=O)Nc1n[nH]c(Nc2ccc(Cl)cc2)n1,-1%
15,Cc1cccc(C(=O)CC(=O)c2cc(Cl)ccc2O)c1,-7%
16,CCc1nnc(NC(=O)c2cccc(C(=O)Nc3nnc(CC)s3)n2)s1,-10%
17,COc1ccc(-c2nc(=S)c3ccc4ccccc4c3[nH]2)cc1,76% (active)
18,Cc1cccc(NC(=S)c2nc3ccccc3s2)c1,-12%
19,CCOc1ccc(CC(C(N)=O)C(N)=O)cc1,-12%
20,CCC1CCc2c(sc(NC(=O)C3CC=CCC3C(=O)O)c2C#N)C1 (stereo not given),2% (active)
21,O=c1[nH]c(=S)[nH]c2c1C(c1ccc(Br)cc1)c1c([nH]c(=S)[nH]c1=O)O2,-17%
22,Cc1cccc(N2CCN(C(=O)CNC(=O)c3cccc([N+](=O)[O-])c3)CC2)c1C,13% (active)
23,C=CCSC1=C(C#N)C(c2ccccc2)CC(=O)N1 (stereo not given),-15%
24,CCC1=NN(C(=O)c2ccc(Cl)cc2)C(O)(c2ccccc2)C1 (stereo not given),-24%
25,CC(=O)Nc1ccc(S(=O)(=O)N2CCC(C(=O)O)CC2)cc1,-6%
26,Cc1nc2c(C(=O)NCc3cccs3)cnn2c(C)c1Cc1ccccc1,-12%
27,CN(C)NC(=O)C(NC(=O)c1ccc(N)cc1)C12CC3CC(CC(C3)C1)C2 (stereo not given),-10%

row,Compound,"activity increase over dofetilide control, less the hit threshold"
1,COc1ccc(CCn2c(S)nc3ccccc3c2=O)cc1,6% (active)
2,O=C1CCCN1C(=O)COc1ccccc1[N+](=O)[O-],-13%
3,CC(=O)c1c(N2CCCC2)[nH]c(-c2ccccc2)nc1=S,-1%
4,O=C(COC(=O)c1cnccn1)c1ccc(Cl)cc1,-9%
5,COc1ccccc1C(=O)NNC(=S)NC(=O)c1sc2ccccc2c1Cl,43% (active)
6,Clc1ccc(Nc2nc3cccnc3s2)cc1,-18%
7,O=C1C=C(Nc2cccc3cccnc23)c2ccccc2C1=O,-5%
8,CCc1cc2c(=O)n(CCC(C)C)c(=S)[nH]c2s1,71% (active)
9,CCCCOC(=O)Nc1nnc(C(C)C)s1,-14%
10,CN(CC(=O)Nc1nc2ccccc2s1)S(=O)(=O)c1ccc(Cl)cc1,-17%
11,CC(C)(C)C(=O)NC(=S)N1CCOCC1,3% (active)
12,COc1cc(Br)cc(/C=N/NC(=O)Cc2ccccc2)c1O,-9%
13,CCCCn1c(N)c(C(=S)NC(=O)CC(C)(C)C)c(=O)n(C)c1=O,-3%
14,COc1cccc(C2C3=C(N=c4s/c(=C\c5ccc(OCC(=O)O)cc5)c(=O)n42)c2ccccc2CC3)c1 (stereo not given),-29%
15,C=CCN1C(=O)C(Cc2ccc(OCC)cc2)SC1=Nc1ccc(C(=O)O)cc1 (stereo not given),-11%
16,CCc1ccc2nc(NC(=O)c3cc(C)on3)sc2c1,10% (active)
17,Cc1ccc(C(=O)CC(=O)c2cccc(F)c2)c(O)c1,1% (active)
18,Cc1cc(-c2ccccc2)[nH]c(=O)c1S(=O)(=O)c1ccccc1,-17%
19,O=C(CCc1ccccc1)Nc1nccs1,-12%
20,CCCCCn1c(=S)[nH]c2ncccc2c1=O,40% (active)
21,COC(=O)C(C)Sc1nnc(Cc2cc(=O)[nH]c(=O)[nH]2)n1-c1cccc(OC)c1 (stereo not given),-17%
22,Cc1ccccc1Cc1c(C)nc2c(C(=O)NCc3ccc4c(c3)OCO4)cnn2c1C,-11%
23,C=CCn1c(SCc2ccc(C(=O)O)cc2)nc2sc(C)c(C)c2c1=O,20% (active)
24,O=C(NC(=S)N1CCCC(C(F)(F)F)C1)c1ccc(F)cc1 (stereo not given),19% (active)
25,C/C(=N\NC(=O)c1ccc(NS(=O)(=O)c2cccs2)cc1)c1ccc2c(c1)OCO2,-17%
26,Cc1ccc(/C=C2/C(=N)N3N=C(CC(=O)N4CCCC4)SC3=NC2=O)cc1,-2%
27,Cc1cccc(NC(=S)NC(=O)c2ccc(Br)o2)c1,33% (active)

row,Compound,"activity increase over dofetilide control, less the hit threshold"
1,CCOC(=O)C1=NN(C(=O)c2ccc(OC)cc2)C(O)(c2ccc(Cl)cc2)C1 (stereo not given),81% (active)
2,CCOC(=O)NC(=O)/C(C#N)=N\Nc1ccc(Cl)cc1,-17%
3,CCc1ccc(/C=C/C(=O)C2C(=O)c3ccccc3C2=O)cc1,49% (active)
4,CCOC(=O)C(=CNc1cc(C)ccn1)C(=O)OCC,10% (active)
5,CC(=O)N1c2ccc(N=Cc3cc(Br)cc(Br)c3O)cc2CC1C (stereo not given),-5%
6,Cc1ccc(NC(=O)C(=O)NNC(=O)c2cccs2)cc1,74% (active)
7,O=C(c1ccco1)N(c1ccccn1)c1ccccn1,-13%
8,C=CCNC(=S)Nc1sc2c(c1C(=O)OCC)CC(C)(CC)OC2 (stereo not given),15% (active)
9,CCOC(=O)CN1C(=O)SC(Nc2ccc(C)cc2)C1=O (stereo not given),-10%
10,COc1ccccc1C(=O)Nc1ccc(C(=O)N2CCCC2)cc1,0%
11,CCOc1ccc(-n2cnc3sc(C)c(C)c3c2=O)cc1,-13%
12,Cc1ccc(/C=C/C(=O)c2ccccc(=O)c2O)c(C)c1,22% (active)
13,CCC1Nc2ncnc(N3CCOCC3)c2N(Cc2ccc(C)cc2)C1=O (stereo not given),-16%
14,CCC1CCCCN1C(=S)NC(=O)c1cccs1 (stereo not given),4% (active)
15,CCC1=C(OC(=O)N(CC)CC)N2C(=O)OC(=NCC3CC3)[C@]2(C)[C@H]2C1=CC[C@H]1C(=O)N(C)C(=O)[C@H]12,-1%
16,Cc1cc(C)cc(NC(=O)CSc2nnc(CN3CCOCC3)n2C)c1,-13%
17,Cc1ccc(NC(=O)CCC(=O)OCC(F)(F)C(F)F)cc1,-23%
18,COc1ccc(OC)c(S(=O)(=O)Nc2ccc(O)c3ccccc23)c1,-4%
19,CCOc1cc(NC(=S)N2CCC(C(N)=O)CC2)c(C(=O)OC)cc1OCC,-4%
20,CNC(=O)c1c(O)c2cccc3c2n(c1=O)CC3,-17%
21,C[n+]1ccccc1/C=C/c1c(F)cccc1F,-2%
22,S=c1[nH]cnc2scc(-c3ccc(Cl)cc3)c12,22% (active)
23,CCC1(C)CC2(CCCN(CCC(=O)c3ccccc3)C2)CCO1 (stereo not given),-34%
24,CCC1CCCCN1C(=S)NC(=O)c1cccc([N+](=O)[O-])c1 (stereo not given),36% (active)
25,Cc1ccc(S(=O)(=O)Nc2ccc(O)c3ccccc23)c(C)c1,5% (active)
26,O=c1c(O)c(-c2cccs2)oc2ccc(Cl)cc12,92% (active)
27,CN(CC(=O)Nc1ccc(OC(F)(F)F)cc1)S(=O)(=O)c1cnc[nH]1,-9%

row,Compound,"activity increase over dofetilide control, less the hit threshold"
1,CCc1ccc2[nH]c(=O)c(-c3ccccc3)c(O)c2c1,-20%
2,CCOC(=O)C1=C(N)Oc2cc(O)ccc2C1c1cccnc1 (stereo not given),-12%
3,CCCCNC(=S)N/N=C/C1=CCC2CC1C2(C)C (stereo not given),-22%
4,CS(=O)(=O)N(CCc1ccccc1)CC(=O)N1CCN(c2ccc(F)cc2)CC1,-9%
5,COC(=O)Nc1c(-c2ccccc2)nc2ccccn12,-4%
6,COc1ccc(CN(C)C(=O)c2cccc(NS(=O)(=O)c3ccccc3)c2)cc1F,-26%
7,COc1ccc(C2/C(=C(/O)c3ccc(Br)cc3)C(=O)C(=O)N2C)cc1 (stereo not given),-7%
8,COc1ccc(C(=O)NCc2nnc(SCC(=O)NC3CCCCC3)n2C)cc1,-18%
9,CCc1ccc(NC(=S)NC(=O)c2c(-c3ccccc3Cl)noc2C)cc1,-2%
10,O=C(c1cncc(Br)c1)N1CCc2ccccc2C1,-15%
11,CC(Nc1ccc(F)cc1)=[N+](C)CCNS(=O)(=O)c1ccc(Cl)cc1,-3%
12,Oc1c(Br)cc(Br)cc1C=Nc1ccc2c(c1)OCCO2,-12%
13,O=C(NC(=S)Nc1cccc(C(F)(F)F)c1)c1csnn1,102% (active)
14,COc1ccccc1C(=O)NC(=S)NNC(=O)c1sc2ccccc2c1Cl,-18%
15,CC(=O)Oc1c(-c2ccc(Br)o2)oc2ccccc2c1=O,66% (active)
16,COc1cc(OC)cc(C(=O)NC(=S)N2CCCCCC2)c1,-12%
17,Cc1nc2ccc(C(=O)O)cc2[nH]1,-12%
18,COC(=O)c1c(NC(=O)CN2CCOCC2)sc2c1CCC(C)C2 (stereo not given),-13%
19,Cc1cc(=O)oc2cc(OC(C(=O)O)c3ccccc3)ccc12 (stereo not given),-19%
20,COc1ccccc1C1C(C(=O)c2ccc(C)o2)=C(O)C(=O)N1c1cc(C)on1 (stereo not given),-1%
21,O=C(NC(=S)N1CCN(c2ccc(F)cc2)CC1)c1cccs1,25% (active)
22,CC(C)(C)c1ccc(C(=O)CC(=O)c2cc(Cl)ccc2O)cc1,17% (active)
23,O=S(=O)(c1ccc(F)c(F)c1)N1CCN(c2ncccn2)CC1,-9%
24,COc1cccc(-c2cc(C(F)(F)F)nc(N3CCCCC3)n2)c1,-17%

# From PubChem BioAssay AID1835 (Johns Hopkins Ion Channel Center, 2009)
